Test results reported in paper PMC12136788.
Changes are numbered by the printed parent chain. Over roughly 24,000 sequences, “enrichment r” has its median near 0.99; the highest 2% begin near 3.7. The sample as a whole holds a higher share of the highest values than the screen did.

T1: UNK ZnF1-3 (human, UniProt Q9C0B0 31-174)
T1 sequence: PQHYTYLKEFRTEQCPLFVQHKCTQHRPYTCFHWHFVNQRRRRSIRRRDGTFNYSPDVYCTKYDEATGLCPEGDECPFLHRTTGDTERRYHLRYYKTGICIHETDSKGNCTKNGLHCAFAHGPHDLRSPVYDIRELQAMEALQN

B1: 201281127_201284068_384_CDS_ENSG00000196141_ENST00000360760|human|control|control (ssRNA)
RNA: GGGAGUUCUACAGUCCGACGAUCCGGCUGCAGGGGCCCUGCCUCAGGCCUCUCCACCUUGUCUUUAGCAUCUUUGUUGCCUUGAUGCUGCUUGGACUUGCUUCUUUUUCUUUUAUUGUUCUUCUUUUUUCCUGUCAUAUUCCACAACAGAGGAUUGAGCAUCA
B2: chr4:144460044:144460045:+_ENSG00000153147_ENST00000283131|hu_mus|hu_hu_hu_mus_False|1_78 (ssRNA)
RNA: GGGAGUUCUACAGUCCGACGAUCACGGUCCAUAGCCUGAAGAUCAACUUGCGGAUUCCAAUCAGAAUCAUAUAAAAUGACUACAUCAGCAGUUGCAAGAUUGAUGCCCAGACCACCAGCACGUGUGCUUAGCAUAAAAACAAACAACAGAGGAUUGAGCAUCA
B3: 32049908_32050383_1188_CDS_ENSMUSG00000039262_ENSMUST00000036691|mouse|control|control (ssRNA)
RNA: GGGAGUUCUACAGUCCGACGAUCUUCUUUCCCAUCUUGGUCGUUCAUCUGGAACUGUCUGAAAGGAACACGGGGUUCCAGGCGGAGCUGAGGAAGGGGAAAAGAGCUUCGUUCCACCGUAGUCUGGUUCUCUGAUGACUGUGGCAACAGAGGAUUGAGCAUCA
B4: chr16:1859243:1859244:-_ENSG00000063854_ENST00000397353|hu_mus|FALSE|FALSE (ssRNA)
RNA: GGGAGUUCUACAGUCCGACGAUCAAUUAACUGAAAAGUAGACUGUCCUGCAUUAGCAGCAGGCCAGUCGGUUAGAAGUCCCUGUCCCAGCGUGGGUGUGCCUCAGUCCCGAGGCACCUUGAACUGGUCCUUCUCCCUGCGGAUCAACAGAGGAUUGAGCAUCA
B5: chr2:122485053:122485054:-_ENSG00000155438_ENST00000285814|hu_mus|FALSE|FALSE (ssRNA)
RNA: GGGAGUUCUACAGUCCGACGAUCUAAGCCUGAGUUUCAUAAGGAUAGUAAAACUGAGGGACCGAUGAAGCCUGAAGACAAAUUCAGGACAGGAAAGGGCACAGUCAGGUUCCCAGUGGCUUUCCUCACUGGAAAACCAAACAUCAACAGAGGAUUGAGCAUCA
B6: chr11:54532911:54532912:-_ENSMUSG00000052298_ENSMUST00000064104|mus_mus|motif|central (ssRNA)
RNA: GGGAGUUCUACAGUCCGACGAUCGCAGAGGGGCUGGAGGUGCAAUGAAAAGGCUUAAAAUGGAAAAAUUACAAUACAGUGCGGGCAGUCACAGAAAAGACCAUGCUAAGAUCCGAUCCAUGUCAAUUAAACAUUGAAAAUUCACAACAGAGGAUUGAGCAUCA
B7: 181288587_181288707_5387_3pUTR_ENSMUSG00000000826_ENSMUST00000072334|mouse|control|control (ssRNA)
RNA: GGGAGUUCUACAGUCCGACGAUCUCAUAAUCCAGUGGCUUGGUUUGGCCAUUAAGACCAGAGGACAUGGUUACUUGCUCUGGAGUAAAAAGCUAGAGCUGUUAGGCAAGAAUUCAACCACUAAGGGGCCAGACACUGUGAGGGCAACAGAGGAUUGAGCAUCA
B8: chr10:70021928:70021929:-_ENSMUSG00000037747_ENSMUST00000162251|mus_mus|motif|central (ssRNA)
RNA: GGGAGUUCUACAGUCCGACGAUCAUGCAUGCUUCAGUGGGGACAUCUGAUGGCAGAUGGACAACAGAGGGUAAUGCUCCGGUGGGAAGACAGGGUGUGUGGGGCGGGGAAGGGGCGAAAGUGGUGUUAGCGUCCGACACUGAUCAACAGAGGAUUGAGCAUCA
B9: chr19:15981513:15981514:-_ENSMUSG00000024640_ENSMUST00000025542|mus_hu|motif|central (ssRNA)
RNA: GGGAGUUCUACAGUCCGACGAUCUAAAGCAUCAUCUCCUUUGGCAUUGCCAAUGCGGAAUGGAAUAUUCAUCUUGCUUCGGUUUUGGGGCUCCACUGGACAAACGUAGAAUCCUUGAGAAUUAUCAAUAAUCUCAUAAAUUGUCAACAGAGGAUUGAGCAUCA
B10: chr17:35122734:35122735:+_ENSMUSG00000007050_ENSMUST00000114011|mus_mus|FALSE|FALSE (ssRNA)
RNA: GGGAGUUCUACAGUCCGACGAUCUCCAUCCCUCAAAUGUAUUACAUGUCGCCACGGAAGGGCUUAGGAUGCUGCUCCCAUCUCCAGGAAAGAUGAGAAAAAGGUACAGACUGGGAGCCAGUCCAGGACCAUUCUGCAGUUCCUCAACAGAGGAUUGAGCAUCA
B11: chr10:70021928:70021929:-_ENSMUSG00000037747_ENSMUST00000162251|mus_hu|motif|central (ssRNA)
RNA: GGGAGUUCUACAGUCCGACGAUCAUGCUUCAGUGGAAAACAUCUGGUGAUAAAAAUGGACAACAGAGGACCAAUGCUCCGGAGGGAGGAAAAGGGGCUGAGUAAGAAUAAGAAAAGUGGGCAUUAACGUCCAACACUGAUAUUCAACAGAGGAUUGAGCAUCA
B12: chr10:70021928:70021929:-_ENSMUSG00000037747_ENSMUST00000162251|mus_hu|FALSE|FALSE (ssRNA)
RNA: B11 RNA with G80U, G81A
B13: chr19:16212804:16212805:+_ENSG00000167460_ENST00000300933|hu_mus|hu_hu_hu_mus_False|18_68 (ssRNA)
RNA: GGGAGUUCUACAGUCCGACGAUCAACAAUUCUGGAGUGAAGGAAAGAUGUAACAUGGAACAGCAUUCCAUCUAUUACAGAAGGCACAUGGGCAACAAUGAUCACCCCAGCAUUCUCCUACGUUGACCUUAAAGACAAUCUGUUCAACAGAGGAUUGAGCAUCA
B14: 19988787_19988907_277_5pUTR_ENSG00000144566_ENST00000273047|human|control|control (ssRNA)
RNA: GGGAGUUCUACAGUCCGACGAUCCGGCGUCGCCUGCUCUUAGCGCCGCUCCCCUCACACUGGACUGUGCGGGGCUCGUGCCGUGGUGCCGCCCCUGUCGGGCUCCGUCUCCGCCUCUCGCCGCUCCCCCUUCCUCUUUCCUUUCAACAGAGGAUUGAGCAUCA

These binders were tested against T1, UNK ZnF1-3 (assay: nsRBNS (natural sequence RNA bind-n-seq); RBNS binding buffer (assumed for nsRBNS): 25 mM Tris pH 7.5, 150 mM KCl, 3 mM MgCl2, 0.01% Triton X-100, 500 ug/ml BSA, 20 U/ml SUPERase-In, 4 C; UNK is unkempt and MSI1 is Musashi-1; names of the RNAs are library labels; protein concentration not given here; high values mean tight binding).

Binder	binding signal [enrichment R]
B1	0.308
B2	1.34
B3	0.807
B4	0.931
B5	0.908
B6	4.45
B7	1.11
B8	1.77
B9	0.859
B10	1.03
B11	4.93
B12	4.68
B13	0.856
B14	0.72
